Structures can show the parent of a compound that is named as a salt.
What was measured:
Test in all cases: Euclidean distance of Cell Painting phenotypic profile (signed KS, 77 features) to DMSO centroid (dimensionless distance); 5 or 10 uM (library dependent); higher = stronger phenotypic change vs DMSO (phenoactivity)
Settings in all cases: 48 h
786-O = system: 786-O
Summary of the method: (§1)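 Phenoactivity is computed as Euclidean distance to the median vehicle profile. The profiles, drawn from 77 Harmony features scored as signed Kolmogorov-Smirnov statistics versus same-plate vehicle wells, were corrected for plate position, correlation-weighted and replicate-averaged at the top dose. Stained cells were imaged confocally at 20X (9 fields/well) after 48 h with library compounds at 10 or 5 uM, 0.1% DMSO final, in five cancer lines and a healthy fibroblast line.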

A549 = system: A549
Summary of the method: as §1

DU145 = system: DU145
Summary of the method: as §1

FB = system: FB
Summary of the method: as §1

HEPG2 = system: HEPG2
Summary of the method: as §1

OVCAR4 = system: OVCAR4
Summary of the method: as §1

Row | Compound | Euclidean distance (786-O) | Euclidean distance (A549) | Euclidean distance (DU145) | Euclidean distance (FB) | Euclidean distance (HEPG2) | Euclidean distance (OVCAR4)
1 | NCCc1ccc(O)c(O)c1 [Dopamine HCl] | 1.84 | 0.481 | 0.944 | 1.26 | 0.844 | 3.26
2 | C[C@]12CC[C@@H]3c4ccc(OS(=O)(=O)O)cc4CC[C@H]3[C@@H]1CCC2=O [Estropipate] | 0.946 | 0.41 | 0.686 | 0.891 | 0.623 | 1.17
3 | Cc1ccc(C(=O)Nc2cccc(C(F)(F)F)c2)cc1Nc1nc(-c2cccnc2)nc2c1cnn2C | 3.33 | 3.93 | 3.91 | 1.82 | 3.78 | 1.46
4 | N#C[C@@H]1CCCN1C(=O)CNC12CC3CC(CC(O)(C3)C1)C2 [Vildagliptin (LAF-237)] | 1.09 | 1.02 | 1.43 | 0.918 | 0.836 | 1.21
5 | CC(O)Cn1cnc2c1c(=O)n(C)c(=O)n2C (configuration not stated) [Proxyphylline] | 1.48 | 0.998 | 0.788 | 0.934 | 0.686 | 1.03
6 | O=C(O)/C=C/c1ccc(Cn2ccnc2)cc1 [Ozagrel HCl] | 0.843 | 0.862 | 1.12 | 0.899 | 1.97 | 1.61
7 | COc1ccc(-c2coc3cc(O)ccc3c2=O)cc1 [Formononetin] | 0.921 | 0.857 | 0.599 | 1.07 | 0.662 | 1.13
8 | NC(=O)N1c2ccccc2C=Cc2ccccc21 [Carbamazepine] | 1.69 | 0.483 | 1.26 | 0.984 | 1.28 | 1.59
9 | NC(=O)[C@@H]1CSSCCC(=O)N[C@@H](CCCCN=C(N)N)C(=O)NCC(=O)N[C@@H](CC(=O)O)C(=O)N[C@@H](Cc2c[nH]c3ccccc23)C(=O)N2CCC[C@H]2C(=O)N1 [Eptifibatide Acetate] | 1.66 | 1.02 | 0.993 | 1.11 | 0.664 | 1.36
10 | O=C1Nc2ccc(Cl)cc2[C@@](C#CC2CC2)(C(F)(F)F)O1 [Efavirenz] | 1.21 | 1.3 | 2.23 | 1.28 | 0.747 | 1.1
11 | CCCCOC(=O)c1ccccc1Nc1cccc(C(F)(F)F)c1 [Ufenamate] | 1.52 | 0.505 | 1.4 | 1.25 | 0.931 | 1.83
12 | CC(N)C12CC3CC(CC(C3)C1)C2 (configuration not stated) [Rimantadine] | 0.735 | 0.64 | 0.671 | 1.35 | 0.621 | 1.37
13 | Nc1ccc(S(=O)(=O)Nc2ccc(Cl)nn2)cc1 [Sulfachloropyridazine] | 1.32 | 1.01 | 0.856 | 0.835 | 0.669 | 1.25
14 | CC[C@H](c1ccc(O)cc1)[C@@H](CC)c1ccc(O)cc1 [Hexestrol] | 1.62 | 1.07 | 0.97 | 0.95 | 0.662 | 1.06
15 | Cc1ccsc1/C=C/C1=NCCCN1C [Morantel tartrate] | 0.593 | 0.834 | 0.571 | 1.19 | 0.557 | 1.21
16 | Nc1cc(F)ccc1NC(=O)c1ccc(CNC(=O)/C=C/c2cccnc2)cc1 [Tucidinostat (Chidamide)] | 3.36 | 2.59 | 2.35 | 3.31 | 3.09 | 2.66
17 | C=CC(=O)Nc1cc(Nc2nccc(-c3cn(C)c4ccccc34)n2)c(OC)cc1N(C)CCN(C)C [Osimertinib mesylate] | 4.85 | 4.05 | 2.93 | 5.59 | 5.06 | 4.46
18 | N[C@@H](CC(=O)N1CCn2c(nnc2C(F)(F)F)C1)Cc1cc(F)c(F)cc1F [Sitagliptin phosphate monohydrate] | 0.554 | 0.819 | 1.11 | 0.644 | 0.395 | 0.956
19 | CN1CCC(=C2c3ccccc3C=Cc3ccccc32)CC1 [Cyproheptadine HCl] | 1.25 | 0.786 | 1.84 | 2.04 | 2.64 | 1.39

Row | Compound | Euclidean distance (786-O) | Euclidean distance (A549) | Euclidean distance (DU145) | Euclidean distance (FB) | Euclidean distance (HEPG2) | Euclidean distance (OVCAR4)
20 | CN1C(=O)/C(=C2/C(=O)Nc3ccccc32)c2ccccc21 [Meisoindigo] | 1.94 | 2.33 | 0.82 | 2.24 | 1.8 | 1.35
21 | Cc1nc(Nc2ncc(C(=O)Nc3c(C)cccc3Cl)s2)cc(N2CCN(CCO)CC2)n1 [Dasatinib] | 3.15 | 3.53 | 4.42 | 3.41 | 2.2 | 3.92
22 | COc1ccc(-c2coc3cc(O)cc(O)c3c2=O)cc1 [Biochanin A] | 0.496 | 0.937 | 0.839 | 0.805 | 1.1 | 0.958
23 | CC(C)C[C@H](NC(=O)CNC(=O)c1cc(Cl)ccc1Cl)B1OC(=O)C(CC(=O)O)(CC(=O)O)O1 | 4.77 | 3.73 | 5.36 | 3.94 | 4.23 | 4.36
24 | NC(=O)c1noc([C@H](CCCC2CCCCC2)CC(=O)NO)n1 | 1.23 | 0.66 | 0.701 | 1.25 | 0.93 | 0.933
25 | O=C(c1cccc(Cl)c1F)N1CCN(Cc2cccc(Nc3nccs3)n2)CC1 | 2.99 | 3.18 | 1.34 | 2.34 | 2.74 | 2.83
26 | CN(C)CCC=C1c2ccccc2CCc2ccccc21 [Amitriptyline HCl] | 1.34 | 1.54 | 1.54 | 1.52 | 1.48 | 1.99
27 | COc1cc2ncnc(Nc3cccc(Cl)c3)c2cc1OC [AG-1478 (Tyrphostin AG-1478)] | 1.39 | 1.29 | 1.45 | 1.21 | 0.941 | 0.649
28 | C[C@@H](c1ncncc1F)[C@](O)(Cn1cncn1)c1ccc(F)cc1F [Voriconazole] | 1.9 | 1.17 | 0.9 | 1.01 | 0.988 | 1.25
29 | Cc1ncc(-c2ccnc(Nc3ccc(S(C)(=O)=O)cc3)n2)n1C(C)C | 2.6 | 3.78 | 3.05 | 3.19 | 3.09 | 3.43
30 | O=S(=O)(O)c1cc(O)ccc1O [Ethamsylate] | 0.716 | 0.847 | 0.74 | 1.11 | 0.713 | 1.57
31 | O=C(O)c1cccc(-c2noc(-c3ccccc3F)n2)c1 [Ataluren (PTC124)] | 1.05 | 0.791 | 1.17 | 1.13 | 0.816 | 1.51
32 | CC(C)(C)C(=O)OCOC(=O)[C@@H]1N2C(=O)[C@@H](/N=C/N3CCCCCC3)[C@H]2SC1(C)C [Pivmecillinam hydrochloride] | 1.23 | 1.69 | 0.728 | 0.994 | 0.59 | 1.14
33 | C[N+](C)(C)CCO.[Cl-] [Choline Chloride] | 0.795 | 0.549 | 0.73 | 0.801 | 0.682 | 1.46
34 | NC[C@H]1CC[C@H](C(=O)O)CC1 [Tranexamic Acid] | 1.31 | 0.903 | 0.735 | 0.672 | 1.31 | 1.09
35 | CN1C[C@@H]2C[C@H]1CN2c1cc2c(cc1F)c(=O)c(C(=O)O)cn2C1CC1 [Danofloxacin Mesylate] | 1.72 | 1.87 | 1.14 | 0.963 | 1.05 | 0.974
36 | C=C[C@@]1(C)CC(=O)[C@]2(O)[C@@]3(C)[C@@H](O)CCC(C)(C)[C@@H]3[C@H](O)[C@H](OC(C)=O)[C@@]2(C)O1 [Forskolin] | 1.79 | 1.04 | 1.39 | 1.18 | 1.34 | 1.23
37 | CC/C(=C(\c1ccccc1)c1ccc(OCCN(C)C)cc1)c1ccccc1 [Tamoxifen Citrate] | 1.05 | 2.39 | 1.36 | 1.45 | 1.5 | 1.36

From the supplement of paper PMC10127200
